The values that follow come from PubChem BioAssay AID1345085 (National Center for Advancing Translational Sciences (NCATS), 2018).

Results filed as inconclusive are left out. Active and inactive are the calls of the source. Calls follow the shape of the dose curve; as a rule, active = well fitted cell-killing curve with a large enough effect; inconclusive = small, poorly fitted or top-dose-only effect, or effect the other way; inactive = no such curve, though single readings can be large or run the other way.
Potency is read from the fitted curve at half-maximal effect.

The assay deals with PA-1. Description: Confirmatory qHTS for gynecologic anti-cancer compounds from libraries of approved drugs and bioactive compounds. Also: nearly all actives have a fitted effect of over 55% in size. Particulars: gynecologic cancer cell panel viability, ATPlite luminescence, 48 h; series mostly up to 57.6 µM. The gist of the method: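 1,000 cells/well; 16 h pre-incubation 37 C, 5% CO2; pin-transferred cpd in DMSO, 11 conc (1:3), 57.5 uM–0.977 nM; 48 h; ATPlite, 15 min RT; luminescence → IC50.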
For the compound `Cc1cc(CN2CCN(c3c(Br)cnc4nc(-c5ccc(N6CCN(C)CC6)cc5)[nH]c34)CC2)no1`, the Potency was 17.2 µM (active).

In the case of `CCc1nc(C(N)=O)c(Nc2ccc(N3CCC(N4CCN(C)CC4)CC3)c(OC)c2)nc1NC1CCOCC1`, the Potency was 1.06 µM (active).

`CCN(CC)CCCC(C)Nc1c2ccc(Cl)cc2nc2ccc(OC)cc12` (stereo not drawn): the Potency is 27.3 µM (active). Turning to `COc1ccc(-c2cc3nccn3c(Nc3ncccc3C(N)=O)n2)cc1OC`, the Potency was 6.11 µM (active). In the case of `C[C@@H](Oc1cc(-c2cnn(C3CCNCC3)c2)cnc1N)c1c(Cl)ccc(F)c1Cl`, the Potency is 6.85 µM (active).

For the compound `CN(C)c1ccc(-c2nc3ncc(Cl)c(N4CCN(CC(=O)Nc5nccs5)CC4)c3[nH]2)cc1`, the Potency was 3.35 µM (active). Consider `CN(NC(=O)CC(=O)NN(C)C(=S)c1ccccc1)C(=S)c1ccccc1`, for which the Potency was 0.0544 µM (active). On to `Cc1cnc(CNC(=O)c2c(=O)c3ccc(N4CCCN(C)CC4)nc3n3c2sc2ccccc23)cn1`, for which the Potency is 1.11 µM (active).

For `S=c1nc[nH]c2nc[nH]c12`, the Potency was 3.85 µM (active). As for `Cc1nc(NC(=O)N2CCCC2C(N)=O)sc1-c1ccnc(C(C)(C)C(F)(F)F)c1` (stereo not drawn), the figure is 27.3 µM (active); as for `Cc1ccc(C(=O)N(CCCN)C(c2oc3cc(Cl)ccc3c(=O)c2Cc2ccccc2)C(C)C)cc1` (stereo not drawn), 0.0137 µM (active); as for `Cn1cc(-c2[nH]c3cc(NC(=O)[C@H](N)C4CCCCC4)cc4c3c2C=NNC4=O)cn1`, 8.63 µM (active). For `Cc1cnc(Nc2ccc(OCCN3CCCC3)cc2)nc1Nc1cccc(S(=O)(=O)NC(C)(C)C)c1` the value was 4.32 µM (active); for `CN1CCCC(n2nc(Cc3ccc(Cl)cc3)c3ccccc3c2=O)CC1` (stereo not drawn), 27.3 µM (active). For the compound `Nc1ccc(C(=O)Nc2cccc(-c3nc(N4CCOCC4)c4oc5ncccc5c4n3)c2)cn1`, the Potency is 12.2 µM (active). Regarding `COCCOc1nc(-c2ccc(Cl)c(Cl)c2)n(-c2ccc(NC(=O)CCl)cc2)n1`, the Potency was 8.63 µM (active). Consider `CN(C)c1ccc2nc3ccc(=[N+](C)C)cc-3sc2c1`, for which the Potency is 21.7 µM (active). Take `CCCC(Nc1nc(-c2ccc(NC(=O)NCC)c(OC)c2)ncc1C)c1cccnc1` (stereo not drawn): the Potency was 0.137 µM (active).

For the compound `Cc1nc(Nc2n[nH]c3c2CN(C(=O)NC(CN(C)C)c2ccccc2)C3(C)C)c2sccc2n1` (stereo not drawn), the Potency was 0.0243 µM (active).

On to `O=c1[nH]c(=O)n([C@H]2C[C@H](O)[C@@H](CO)O2)cc1C(F)(F)F`, for which the Potency is 1.93 µM (active). As for `O=C(c1ccc(F)c(F)c1Nc1ccc(I)cc1F)N1CC(O)([C@@H]2CCCCN2)C1`, the figure is 15.3 µM (active). With `CC[C@@]1(O)C(=O)OCc2c1cc1n(c2=O)Cc2cc3cc(O)ccc3nc2-1`, the Potency is 0.109 µM (active). Turning to `CN1CCN(CCOc2cc(OC3CCOCC3)c3c(Nc4c(Cl)ccc5c4OCO5)ncnc3c2)CC1`, the Potency was 19.3 µM (active). As for `Nc1nc(Cl)nc2c1ncn2C1OC(CO)C(O)C1F` (stereo not drawn), the figure is 0.685 µM (active); as for `CC(C)Oc1ccc(C(=O)NC(CNC(=O)CN(C)C)Cc2ccc(-c3cn4cccc(C(C)O)c4n3)cc2)cc1Cl` (stereo not drawn), 0.243 µM (active). On to `CC(C)c1nn(-c2c(Cl)cccc2Cl)c2nc(Cc3ccc(OCCO)cc3)[nH]c(=O)c12`, for which the Potency was 0.0968 µM (active).

In the case of `NC(=O)c1ccc2nc(-c3ccc(Oc4ccc(Cl)cc4)cc3)[nH]c2c1`, the Potency is 6.85 µM (active). For `CC(C)C[C@H](NC(=O)[C@H](CCc1ccccc1)NC(=O)CN1CCOCC1)C(=O)N[C@@H](Cc1ccccc1)C(=O)N[C@@H](CC(C)C)C(=O)[C@@]1(C)CO1`, the Potency is 2.43 µM (active).
